The results in this text go back to PubChem BioAssay (EPA / NIEHS).

Calls of active or inactive are those of the source. How the source made its calls: active means hit-call score of the fitted dose curve at least 0.9, where 1 is the maximum; inactive means score below 0.9.

Experiment [1] can be described thus: ATG_CRE_CIS: Attagene CIS-FACTORIAL HepG2 Assay for human cAMP Responsive Element (CRE) binding protein 3 (AID 2282926). The conditions noted are these: HepG2 CRE cis-reporter, Attagene multiplexed mRNA; actives raise or lower the signal. Put shortly: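 Induced reporter mRNA from a CRE cis element, measured in HepG2 among many multiplexed units at 24 h. Detection used RT-PCR plus capillary electrophoresis of fluorescent fragments; DMSO served as negative control.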

Experiment [2] deals with CCAAT/enhancer-binding protein beta (Homo sapiens) (UniProt P17676). The experiment in a line: ATG_C_EBP_CIS: Attagene CIS-FACTORIAL HepG2 Assay for human CCAAT/Enhancer Binding Protein (C/EBP) beta (AID 2282927). Conditions: HepG2 Attagene cis-factorial transcription factor reporter; actives raise or lower the signal. Put shortly: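 Endogenous C/EBPb-driven reporter transcripts measured in transfected human HepG2 cells at 24 h via RT-PCR and capillary electrophoresis of labelled fragments. Activity fitted in both directions relative to DMSO baseline.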

A short description of experiment [3]: ATG_CMV_CIS: Attagene CIS-FACTORIAL HepG2 Assay for human CMV (Internal Marker) (AID 2282928).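 Further: endpoint acts as a background internal control marker rather than a target.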 Conditions: HepG2 CMV promoter reporter, transcription factor profiling; actives raise or lower the signal. Put shortly: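 24 h chemical treatment, HepG2 with transient multi-reporter transfection; RNA → oligo(dT) RT → PCR → 6-FAM extension → HpaI digest → CE fluorescence. Bidirectional fit, DMSO negative control.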

A short description of experiment [4]: ATG_DR4_LXR_CIS: Attagene CIS-FACTORIAL HepG2 Assay for human Liver X Receptor (LXR), DR4 submotif (AID 2282929). Conditions: HepG2 Attagene DR4 cis-reporter, mRNA transcription; actives raise or lower the signal. Put shortly:
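HepG2 cells were transiently transfected with multiple cis-regulated reporter units and dosed for 24 hours. The DR4 reporter mRNA was quantified by RT-PCR, 6-FAM labelling and capillary electrophoresis. Bidirectional fits used DMSO as baseline.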

Experiment [5] has as its target Aryl hydrocarbon receptor (Homo sapiens) (UniProt P35869). The experiment in a line: ATG_Ahr_CIS: Attagene CIS-FACTORIAL HepG2 Assay for human Aryl Hydrocarbon Receptor (Ahr) (AID 2282930). Conditions: HepG2 AhR cis-factorial reporter transcription; actives raise or lower the signal. Put shortly:
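Reporter mRNA levels, quantified by RT-PCR and fluorescent capillary electrophoresis, reflect endogenous AhR transcriptional activity in HepG2 cells carrying transfected cis-promoter reporter constructs. Readout at 24 h post-dose; gain or loss fitted against DMSO baseline.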

The nature of experiment [6]: ATG_AP_1_CIS: Attagene CIS-FACTORIAL HepG2 Assay for human Activator Protein 1 (AP-1) (AID 2282931). Conditions: HepG2 Attagene cis-factorial AP-1 reporter mRNA; actives raise or lower the signal. The gist of the method:
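HepG2 cells transiently transfected with cis-element-driven reporter transcription units, dosed for 24 hours. Reporter mRNA measured by RT-PCR, 6-FAM labelling, HpaI digestion and capillary electrophoresis. Bidirectional fitting against DMSO baseline.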

Experiment [7] is described as follows: ATG_AP_2_CIS: Attagene CIS-FACTORIAL HepG2 Assay for human Activator Protein 2 (AP-2) (AID 2282932). The conditions noted are these: HepG2 AP-2 cis-reporter, Attagene transcription factor profiling; actives raise or lower the signal. The gist of the method:
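Endogenous transcription factor activity is reported through transfected multiplex reporter constructs in HepG2, after 24 h of compound exposure. Transcripts were quantified by RT-PCR and capillary electrophoresis of fluorescent fragments. Bidirectional fit against DMSO.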

The nature of experiment [8]: ATG_BRE_CIS: Attagene CIS-FACTORIAL HepG2 Assay for human Bone Morphogenetic Protein (BMP) Response Element (BRE) (AID 2282933). Conditions: HepG2 BMP response element reporter, Attagene transcription factor profiling; actives raise or lower the signal. The gist of the method: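 Multiplexed cis-reporter assay, HepG2, 24 h exposure. mRNA from reporter units quantified via RT-PCR/CE; DMSO baseline; bidirectional curve fit.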

Experiment [9] deals with Retinoic acid receptor alpha (Homo sapiens) (UniProt P10276). The experiment in a line: ATG_DR5_RAR_CIS: Attagene CIS-FACTORIAL HepG2 Assay for human Retinoic Acid Receptor Alpha (RARE), DR5 submotif (AID 2282934).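 On AC50: reporter responds to endogenous RAR alpha beta and gamma in HepG2 not RARA alone.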 The conditions noted are these: HepG2 Attagene cis-factorial RARE DR5 reporter, mRNA; actives raise or lower the signal. The gist of the method: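 Reporter transcripts from a DR5-regulated unit, measured via RT-PCR plus capillary electrophoresis, reflect endogenous RAR activity in transiently transfected human HepG2 liver cells. Exposure lasted 24 h; gain or loss of signal scored against DMSO.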

In experiment [10] the target is Transcription factor E2F1 (Homo sapiens) (UniProt Q01094). The experiment in a line: ATG_E2F_CIS: Attagene CIS-FACTORIAL HepG2 Assay for human E2F Transcription Factor 1 (AID 2282935). Conditions: HepG2 Attagene cis-reporter, E2F reporter RNA transcripts; actives raise or lower the signal. Put shortly: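 Gain or loss of reporter transcript, fitted against DMSO, reflects E2F1-driven transcription. Transiently transfected HepG2 dosed 24 h before RNA isolation. Quantified by fluorescent RT-PCR products separated by capillary electrophoresis.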
Transcription factor E2F1 (Homo sapiens), sequence (Q01094 whole entry, looked up): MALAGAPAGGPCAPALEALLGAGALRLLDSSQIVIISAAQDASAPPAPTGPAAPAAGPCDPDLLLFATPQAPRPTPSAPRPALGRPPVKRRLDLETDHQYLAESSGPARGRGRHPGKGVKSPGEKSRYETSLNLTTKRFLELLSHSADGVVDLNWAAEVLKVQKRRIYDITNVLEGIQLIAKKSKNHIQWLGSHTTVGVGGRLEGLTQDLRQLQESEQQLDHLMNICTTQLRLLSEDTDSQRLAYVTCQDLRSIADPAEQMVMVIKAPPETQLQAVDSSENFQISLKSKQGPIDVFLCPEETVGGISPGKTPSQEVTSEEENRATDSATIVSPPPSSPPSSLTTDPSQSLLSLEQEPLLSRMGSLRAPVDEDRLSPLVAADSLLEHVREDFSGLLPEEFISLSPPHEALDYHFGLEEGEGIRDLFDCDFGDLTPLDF

Retinoic acid receptor alpha (Homo sapiens), sequence (P10276 whole entry, looked up): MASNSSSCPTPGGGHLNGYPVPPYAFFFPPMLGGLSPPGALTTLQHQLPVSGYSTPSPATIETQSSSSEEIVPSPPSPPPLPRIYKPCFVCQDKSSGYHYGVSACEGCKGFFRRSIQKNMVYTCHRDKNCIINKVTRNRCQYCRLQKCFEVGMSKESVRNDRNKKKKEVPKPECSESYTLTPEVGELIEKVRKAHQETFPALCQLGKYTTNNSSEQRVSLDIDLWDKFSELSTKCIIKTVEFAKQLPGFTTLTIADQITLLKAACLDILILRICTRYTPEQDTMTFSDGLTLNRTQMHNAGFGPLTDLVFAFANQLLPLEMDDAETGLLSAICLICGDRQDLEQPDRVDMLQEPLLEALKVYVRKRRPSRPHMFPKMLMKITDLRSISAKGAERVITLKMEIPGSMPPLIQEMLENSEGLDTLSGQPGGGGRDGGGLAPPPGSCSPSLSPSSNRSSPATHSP
CCAAT/enhancer-binding protein beta (Homo sapiens), sequence (P17676 whole entry, looked up, the tested form may be a part): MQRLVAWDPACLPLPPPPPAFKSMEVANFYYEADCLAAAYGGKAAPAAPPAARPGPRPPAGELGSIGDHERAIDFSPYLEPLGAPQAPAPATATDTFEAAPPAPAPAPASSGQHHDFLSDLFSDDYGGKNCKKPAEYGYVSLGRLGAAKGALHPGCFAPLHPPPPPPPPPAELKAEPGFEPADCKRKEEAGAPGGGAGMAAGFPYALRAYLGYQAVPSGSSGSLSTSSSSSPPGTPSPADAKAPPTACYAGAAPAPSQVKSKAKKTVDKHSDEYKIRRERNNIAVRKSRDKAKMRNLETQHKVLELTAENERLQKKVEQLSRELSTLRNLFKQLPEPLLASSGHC
Aryl hydrocarbon receptor (Homo sapiens), sequence (P35869 whole entry, looked up): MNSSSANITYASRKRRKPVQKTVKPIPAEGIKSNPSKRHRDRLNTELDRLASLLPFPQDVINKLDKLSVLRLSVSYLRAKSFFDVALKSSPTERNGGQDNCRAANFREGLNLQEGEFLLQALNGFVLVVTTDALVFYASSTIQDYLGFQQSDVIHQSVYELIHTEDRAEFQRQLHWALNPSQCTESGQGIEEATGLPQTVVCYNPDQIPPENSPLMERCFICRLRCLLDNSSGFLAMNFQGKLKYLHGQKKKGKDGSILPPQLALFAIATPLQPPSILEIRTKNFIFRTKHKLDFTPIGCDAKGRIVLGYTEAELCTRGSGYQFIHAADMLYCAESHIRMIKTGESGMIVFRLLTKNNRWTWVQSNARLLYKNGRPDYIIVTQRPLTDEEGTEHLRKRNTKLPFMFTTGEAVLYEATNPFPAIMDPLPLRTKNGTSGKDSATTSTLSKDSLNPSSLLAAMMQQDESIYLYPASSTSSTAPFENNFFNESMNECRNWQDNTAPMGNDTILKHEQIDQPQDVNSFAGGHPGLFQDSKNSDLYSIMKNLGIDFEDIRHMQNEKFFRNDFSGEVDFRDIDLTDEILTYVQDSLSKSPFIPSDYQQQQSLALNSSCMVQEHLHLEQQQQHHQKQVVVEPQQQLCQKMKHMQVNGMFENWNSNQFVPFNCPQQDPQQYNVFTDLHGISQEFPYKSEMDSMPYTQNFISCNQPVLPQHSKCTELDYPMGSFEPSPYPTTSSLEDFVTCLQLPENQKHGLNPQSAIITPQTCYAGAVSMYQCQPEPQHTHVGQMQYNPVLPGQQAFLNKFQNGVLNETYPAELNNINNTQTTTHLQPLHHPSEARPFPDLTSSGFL

With `Nc1ccc(Cl)cc1Cl`, the call in [1], in [2], in [3], in experiment [4], in experiment [5] and in experiment [6] was inactive. The compound was classed as inactive in [7], in experiment [8], in experiment [9] and in experiment [10].

For `Cc1cc(C)c(C)c(C)c1`, the result in [1], in experiment [2], in experiment [3], in [4], in [5] and in [6] was inactive. The result in experiment [7], in [8], in [9] and in experiment [10] was inactive.

A word on the AC50: it is the concentration at which the activity in the assay is half-maximal. For `Nc1ccc(N=Nc2ccccc2)c(N)n1`, the compound was called inactive in [1], in experiment [2], in experiment [3], in experiment [6], in experiment [7] and in experiment [8]. Moreover, the compound was classed as inactive in [9] and in experiment [10]. In addition, the AC50 in experiment [4] is 48.5 µM (active); in [5], 23.5 µM (active).

On to `NC(=O)c1ccccc1O`, for which the call in experiment [1], in experiment [2], in experiment [3], in experiment [4], in [5] and in [6] was inactive. The compound was called inactive in experiment [7], in experiment [8], in [9] and in [10].

Consider `OCCNCc1ccccc1`, for which the compound was classed as inactive in [1], in [2], in experiment [3], in [4], in experiment [5] and in experiment [6]. Also, the result in experiment [7], in experiment [8], in experiment [9] and in [10] was inactive.

Turning to `Cc1ccc(C(C)(C)C)cc1`, the call in experiment [1], in [2], in [3], in experiment [4], in experiment [5] and in experiment [6] was inactive. In addition, the call in [7], in [8], in experiment [9] and in experiment [10] was inactive.

`C#CC1(O)CC[C@H]2[C@@H]3CCC4=CCCC[C@@H]4[C@H]3CC[C@@]21C` (stereo not given in full): the result in experiment [1], in experiment [2], in [3], in experiment [5], in [6] and in experiment [7] was inactive. The compound was classed as inactive in experiment [10]. In addition, the AC50 in experiment [4] is 1.24 µM (active); in experiment [8], 34 µM (active); in [9], 49 µM (active).

With `CN(C)c1ccc(N=Nc2ccccc2C(=O)O)cc1`, the outcome in experiment [1], in [2], in [5], in experiment [7], in [8] and in experiment [9] was inactive. Further, in [10], the compound was classed as inactive. In addition, the AC50 was 137 µM (active) in [3], 29.7 µM (active) in experiment [4] and 37.7 µM (active) in experiment [6].

On to `CC=CC(=O)N(CC)c1ccccc1C`, for which the compound was classed as inactive in experiment [1], in experiment [2], in [3], in [4], in [5] and in experiment [6]. Further, the compound was classed as inactive in experiment [7], in experiment [8], in experiment [9] and in [10].

Consider `CO[Si](OC)(OC)c1ccccc1`, for which the outcome in experiment [1], in experiment [2], in experiment [3], in experiment [4], in experiment [5] and in experiment [6] was inactive. Moreover, the outcome in experiment [7], in experiment [8], in experiment [9] and in experiment [10] was inactive.

`CCO[Si](CCCN=C=O)(OCC)OCC`: the result in experiment [1], in [2], in experiment [3], in experiment [4], in experiment [5] and in experiment [6] was inactive. Also, the compound was classed as inactive in experiment [7], in experiment [8], in experiment [9] and in experiment [10].

In the case of `CC1(C)S[C@@H]2[C@H](NC(=O)COc3ccccc3)C(=O)N2[C@H]1C(=O)O`, the call in experiment [1], in experiment [2], in experiment [3], in experiment [4], in experiment [5] and in [6] was inactive. Also, the outcome in experiment [7], in experiment [8], in experiment [9] and in experiment [10] was inactive.

Take `CCCC(C)CCC(C)=O` (stereo not given): the call in experiment [1], in [2], in experiment [3], in experiment [4], in [5] and in experiment [6] was inactive. Also, the compound was classed as inactive in experiment [7], in experiment [8], in experiment [9] and in experiment [10].

For `COc1c2ccoc2cc2oc(=O)ccc12`, the outcome in experiment [1], in [2], in experiment [3], in experiment [4], in [5] and in experiment [6] was inactive. The compound was classed as inactive in experiment [7], in [8], in experiment [9] and in experiment [10].

For `CNC(=S)NN`, the outcome in experiment [1], in experiment [2], in [3], in experiment [4], in [5] and in experiment [6] was inactive. For the same compound, the compound was called inactive in experiment [7], in experiment [8], in [9] and in experiment [10].

With `Cc1cccc(C(=O)O)c1`, the call in [1], in experiment [2], in experiment [3], in experiment [4], in [5] and in experiment [6] was inactive. Besides, the result in experiment [7], in experiment [8], in experiment [9] and in experiment [10] was inactive.

As to `COC(=O)c1c(C)cc(O)c(C)c1O`, the outcome in experiment [1], in [2], in [3], in [4], in experiment [5] and in experiment [6] was inactive. For the same compound, the call in experiment [7], in experiment [8], in experiment [9] and in [10] was inactive.

Take `O=C1CCCCCN1SSN1CCCCCC1=O`: the half-maximal activity concentration (AC50) in experiment [1] is 147 µM (active). For the same compound, the result in [2], in experiment [3], in experiment [4], in [5], in experiment [6] and in experiment [7] was inactive. In addition, the compound was called inactive in [8], in experiment [9] and in experiment [10].

Turning to `CCCCCCCCCCCCCCCC[n+]1ccccc1`, the concentration at half-maximal activity (AC50) is 0.873 µM (active) in experiment [1]; 0.852 µM (active) in experiment [2]; 33.4 µM (active) in experiment [3]; 8.64 µM (active) in experiment [4]; 20.4 µM (active) in experiment [6]; 21 µM (active) in [7]. Also, the AC50 in [9] is 7.8 µM (active). For the same compound, the call in [5], in experiment [8] and in experiment [10] was inactive.

On to `CCCCCCCCCCOS(=O)(=O)O`, for which the call in experiment [1], in experiment [2], in experiment [3], in [5], in experiment [6] and in [7] was inactive. Moreover, the result in experiment [8] and in [10] was inactive. Besides, the AC50 is 67 µM (active) in experiment [4] and 61.3 µM (active) in [9].

Consider `CCC(C)(C)C1CCCCC1OC(C)=O` (stereo not given), for which the outcome in experiment [1], in experiment [2], in experiment [4], in [5], in [7] and in experiment [8] was inactive. Moreover, the outcome in [9] and in experiment [10] was inactive. Besides, the AC50 in [3] was 155 µM (active); in experiment [6], 158 µM (active).

As to `C=CC(C)(C)C`, the call in experiment [1], in [2], in [3], in [4], in [5] and in experiment [6] was inactive. The outcome in experiment [7], in [8], in [9] and in [10] was inactive.

With `CC(C)(C)C(=O)C=Cc1ccc(Cl)cc1`, the compound was classed as inactive in [1], in experiment [3], in experiment [5], in experiment [9] and in experiment [10]. Also, the AC50 in experiment [2] was 26.5 µM (active); in experiment [4] it was 17.2 µM (active); in [6], 26 µM (active); in experiment [7], 169 µM (active); in experiment [8], 12.3 µM (active).

Turning to `CCCCCC/C=C/C=O`, the outcome in experiment [1], in experiment [2], in experiment [3], in [4], in [5] and in [6] was inactive. Further, the call in experiment [7], in experiment [8], in experiment [9] and in experiment [10] was inactive.
